# Test results as given in PubChem BioAssay AID623911 (Vanderbilt High Throughput Screening Facility, 2012).
# Screen size: about 2,100 compounds; about 770 (37%) were called active. This is one part of the list. A number with no mark means an inactive call.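 The calls were made as follows: active = by-eye trace score of 1 for enhancers or -1 for inhibitors, so actives lie on both sides (some results past the limit were not filed as active); inactive = score 0, or 3 fluorescent, or 4 baseline rise.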
# Target: G protein-activated inward rectifier potassium channel 2 (Homo sapiens) + G protein-activated inward rectifier potassium channel 1 (Homo sapiens) (UniProt P48051+P48549)
# Assay: GIRK1/2 thallium flux modulators, retest, confirmation, cell-based, HEK293 rmGlu8/hGIRK1/2, FluoZin-2 (AID 623911)
# Details: HEK293 rmGlu8/hGIRK1/2, thallium flux FluoZin-2; actives lie on both sides; glutamate co-added at its EC20 level
# Chain of G protein-activated inward rectifier potassium channel 2 (Homo sapiens) + G protein-activated inward rectifier potassium channel 1 (Homo sapiens) (P48051 whole entry, looked up): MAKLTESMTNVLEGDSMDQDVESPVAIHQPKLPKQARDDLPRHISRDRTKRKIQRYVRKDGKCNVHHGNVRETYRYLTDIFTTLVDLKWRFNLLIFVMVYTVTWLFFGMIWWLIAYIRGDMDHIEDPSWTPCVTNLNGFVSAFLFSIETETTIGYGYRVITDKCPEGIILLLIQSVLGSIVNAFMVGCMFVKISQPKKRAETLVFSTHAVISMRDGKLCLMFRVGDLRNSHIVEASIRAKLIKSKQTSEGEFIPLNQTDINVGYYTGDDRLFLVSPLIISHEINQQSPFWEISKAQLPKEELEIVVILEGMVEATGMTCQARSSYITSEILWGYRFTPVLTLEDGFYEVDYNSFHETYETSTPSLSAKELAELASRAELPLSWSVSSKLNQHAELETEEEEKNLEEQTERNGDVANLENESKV
# Chain of G protein-activated inward rectifier potassium channel 2 (Homo sapiens) + G protein-activated inward rectifier potassium channel 1 (Homo sapiens) (P48549 whole entry, looked up): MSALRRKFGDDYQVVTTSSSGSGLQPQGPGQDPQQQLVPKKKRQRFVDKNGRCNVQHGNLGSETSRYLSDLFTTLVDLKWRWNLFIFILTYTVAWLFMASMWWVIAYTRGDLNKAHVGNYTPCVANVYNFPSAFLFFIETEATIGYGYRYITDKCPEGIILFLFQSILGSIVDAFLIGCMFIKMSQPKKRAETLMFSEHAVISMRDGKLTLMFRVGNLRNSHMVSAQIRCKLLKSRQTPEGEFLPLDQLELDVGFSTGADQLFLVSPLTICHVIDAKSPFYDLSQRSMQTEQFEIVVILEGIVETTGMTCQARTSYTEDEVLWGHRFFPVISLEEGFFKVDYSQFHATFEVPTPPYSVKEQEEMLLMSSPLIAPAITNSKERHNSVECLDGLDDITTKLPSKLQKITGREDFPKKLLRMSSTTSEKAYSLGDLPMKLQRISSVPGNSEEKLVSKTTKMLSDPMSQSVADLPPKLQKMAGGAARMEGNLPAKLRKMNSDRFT
row,Structure (SMILES),manual score
1,Cc1ccc(C(=O)NNc2nc3ccccc3nc2C(F)(F)F)cc1,1 (active)
2,O=C(NC(=S)NCc1ccccc1)c1ccccc1F,0.5
3,CC(C)NS(=O)(=O)c1ccc(OCC(=O)Nc2ccc3c(c2)OCO3)c(Cl)c1,0
4,O=C(c1cccc(F)c1)N1CCN(C(=O)c2cc(-c3ccc(Cl)cc3Cl)on2)CC1,0
5,CC(c1ccccc1)n1c(SCC(=O)N2CC(=O)Nc3ccccc32)nc2ccccc2c1=O (centres undefined),0
6,CC(/C=N/n1c(-c2ccco2)n[nH]c1=S)=C\c1ccccc1,0
7,CCC(NC(=O)c1ccccc1O)c1ccccc1 (centres undefined),0
8,CC12CC3CC(C)(C1)CC(C(=O)NC(=S)N1CCOCC1)(C3)C2,0.5
9,O=C(CSCc1ccccc1)N=Nc1c(O)[nH]c2ccccc12,0
10,Cc1ccccc1Cn1c(=N)n(CC(O)c2ccco2)c2ccccc21 (centres undefined),-1 (active)
11,Cc1cccc(NC(=S)NNC(=O)c2csc(C(C)C)c2)c1,1 (active)
12,CCOC(=O)c1oc2nc(C(C)C)c3c(c2c1N)CC(C)(C)OC3,0
13,CCCn1c(O)c(N=NC(=O)c2ccco2)c2ccccc21,1 (active)
14,Cc1ccc(NC(=O)CSc2nccn2C)cc1S(=O)(=O)N1CCOCC1,0
15,COc1cccc(C(=O)NC(=S)Nc2ccc3c4c(cccc24)CC3)c1,0
16,O=C(N/N=C/c1ccccn1)c1ccc(Br)cc1,1 (active)
17,CCCN1C(=O)/C(=C/c2ccc(N3CCCC3)c(C)c2)NC1=S,3
18,Cc1ccc(N2C(=S)N=C(Nc3ccccc3C)C23CCOC(C)(C)C3)cc1 (centres undefined),1 (active)
19,CC(C)(C)NC(=O)C(=O)NNC(=O)c1ccc(C(C)(C)C)cc1,1 (active)
20,O=C(NC(=S)Nc1ccc2c(c1)OCCO2)c1ccccc1,0.5
21,CC1CCCC(NC(=S)Nc2ccc(SC(F)F)cc2)C1C (centres undefined),1 (active)
22,O=C(NC(=S)N1CCCc2ccccc21)c1ccc(Br)cc1,1 (active)
23,C=CCn1c(N)c(C(=O)OC(C)(C)C)c2nc3ccccc3nc21,0
24,CC1(C)CC(=O)c2c(noc2-c2ccccc2)C1,0
25,CC(C)N(C(=O)CSc1ncnc2sc(-c3ccccc3)cc12)C(C)C,0
26,CCOC(=O)C(CC)Sc1nnc2cc(C)c3ccccc3n12 (centres undefined),0
27,N=c1n(CCN2CCCCC2)c2ccccc2n1CC(O)COc1ccccc1 (centres undefined),-1 (active)

row,Structure (SMILES),manual score
1,CC(C)CC(=O)Nc1cccc2c1C(=O)N(c1ccccc1)C2=O,-0.5
2,S=c1nc[nH]c2c1sc1nc(-c3ccccc3)c3c(c12)CCCC3,1 (active)
3,Cc1cc(C)cc(OCC(=O)N2N=C(C(F)(F)F)CC2(O)C(C)(C)C)c1 (centres undefined),0
4,Cc1cc(C=C2C(=O)c3ccccc3C2=O)c(C)n1-c1ccccc1,0.5
5,O=c1c2cc(N3CCOCC3)ccc2[nH]c(=S)n1Cc1ccc(Cl)cc1,0
6,O=C(CSc1ccc(-c2ccco2)nn1)c1ccccc1,0
7,Cc1occc1C(=O)Nc1cccc(C(F)(F)F)c1,0
8,CCCCN(C)S(=O)(=O)c1ccc(C(=O)Nc2nnc(-c3cccs3)o2)cc1,1 (active)
9,COC(=O)c1[nH]c2ccc(C)cc2c1NC(=O)CCN1CCN(Cc2ccc3c(c2)OCO3)CC1,-1 (active)
10,Cc1ccccc1-c1nc(CN2CCC(C(=O)NCc3ccco3)CC2)c(C)o1,-1 (active)
11,CCn1c(NC(=S)Nc2ccccc2)nc2ccccc21,0
12,O=c1c2c3c(sc2nc2n1CCCCC2)CCCCC3,0
13,CC(/C=N/NC(=O)c1c(Br)cnn1C)=C\c1ccccc1,0.5
14,COc1ccc(-c2nnc(Nc3nc4c(OC)cccc4s3)o2)cc1,1 (active)
15,O=C(Nc1ccc(F)cc1)c1cccc2c1C(=O)N(Cc1ccccn1)C2,0
16,S=C1NC(c2ccccc2)=NCN1c1ccc(Cl)cc1,0.5
17,Cc1ccc(OCC(=O)NNC(=O)C(=O)NC(C)(C)C)cc1,1 (active)
18,C/C(=N\NC(=O)c1cccc(F)c1)c1ccc(Br)s1,1 (active)
19,COc1ccc(-c2nnc(NC(=O)c3ccc(S(=O)(=O)N4COCC4(C)C)cc3)o2)cc1,1 (active)
20,CCn1c(=S)[nH]c2nc3c(cc2c1=O)CCCC3,1 (active)
21,COCCNCCOc1ccccc1-c1ccccc1,-1 (active)
22,CCn1c(SCC(=O)NC(=O)NCc2ccco2)nc2sc(C)c(C)c2c1=O,1 (active)
23,CN(C)S(=O)(=O)c1cc(NC(=O)COC(=O)c2ccc3c(c2)OCO3)ccc1Cl,0.5
24,O=C(CN1CCCCC1)Nc1cccc(Oc2ccccc2)c1,0
25,CCCn1c(=O)c2ccccc2n2c(SCc3nc4ccccc4s3)nnc12,0
26,S=C(N/N=C/c1ccccc1)N1CCOCC1,0.5
27,CCOC(=O)C1(C(C)(C)CC)CC(CSc2nc3ccccc3[nH]2)OC1=O (centres undefined),-1 (active)
